The text below walks through data of the supplement of paper PMC6555819.

Holding throughout (experiment): PBM binding z-score (relative to random genomic background probes); higher = stronger binding; sequences stand for … in GC…GCGATTGACAGCGTAGAATGAAGG
For experiment [1], the system named is RARb homodimer (NR concentration 270 nM). In outline: (§1)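 Scanned fluorescence from custom Agilent 4×180K protein-binding microarrays was regression-normalized. Binding z-scores use random background probes as reference. Ligand-free nuclear receptor dimers were incubated on the arrays for 1 h and detected with antibodies against each partner (one per run).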

The test system of experiment [2] is RARg:RXRa (NR concentration 270 nM, RXRa partner concentration 90 nM). An outline of the steps:
as §1

Experiment [3] relates to RARg homodimer (NR concentration 270 nM). In outline: as §1
Experiment [4] has as its system RXRa DBDmut IVT, anti-RXR (DBD mutation: RXRa K156A/R161A, NR concentration 90 nM). In outline:
as §1

The subject of experiment [5] is RXRa homodimer (NR concentration 180 nM). An outline of the steps: as §1
Experiment [6] has as its system THRa:RXRa (NR concentration 90 nM, RXRa partner concentration 90 nM). An outline of the steps:
as §1

The subject of experiment [7] is THRa homodimer (NR concentration 90 nM). In outline:
as §1

Experiment [8] concerns VDR:RXRa (NR concentration 270 nM, RXRa partner concentration 90 nM). In outline:
as §1

Experiment [9] has as its system VDR homodimer (NR concentration 270 nM). An outline of the steps: as §1

For CGTCCAAGGTCAAAGGTCAGTAAAGAGATGACGG, the PBM binding z-score in [1] turned out to be 5.42; in experiment [2], 8.65; in experiment [3] it was 8.13; in experiment [4], 3.88; in experiment [5], 10.4; in experiment [6], 4.82. Moreover, the PBM binding z-score in [7] came out at 2.37; in experiment [8], 6.53; in experiment [9], 3.52.
For CTATGTAGGTTAAGGGGGTGATTCAGTTTGAAAG, the PBM binding z-score was 1.97 in experiment [1]; 2.23 in experiment [2]; 1.77 in [3]; 1.42 in experiment [4]; 2 in experiment [5]; 2.21 in [6]. Moreover, the PBM binding z-score came out at 1.73 in experiment [7], 3.99 in experiment [8] and 2.22 in experiment [9].
With TAGCCTAGGCCATGGGCCAGTATACCACGCGAAC, the PBM binding z-score in experiment [1] is -0.0202; in [2], -0.148; in experiment [3] it was 0.285; in experiment [4] it was -1.69; in experiment [5] it was -0.256; in experiment [6] it was -0.253. Also, the PBM binding z-score in experiment [7] was -0.645; in [8], -0.852; in experiment [9], -0.837.
CCTAGTTGGTCAGGTGGTCACACACCGGATATGA: the PBM binding z-score in experiment [1] was 1.48; in experiment [2], 1.03; in experiment [3], 1.38; in experiment [4], -0.358; in experiment [5], 0.463; in experiment [6] it was 0.254. For the same sequence, the PBM binding z-score in [7] is 0.259; in experiment [8], 0.156; in experiment [9] it was 0.314.
Consider CCTACTGGGCCAAAAAGGCCATTGATGCCGATAA, for which the PBM binding z-score in [1] is 0.855; in [2] it was 0.216; in experiment [3] it was 0.242; in experiment [4], -0.537; in [5], -0.173; in experiment [6], 0.0885. Besides, the PBM binding z-score in experiment [7] was -0.514; in experiment [8] it was 0.326; in [9], -0.0566.
Turning to ATACCAAGGTTATCGTGAGGTCGTTGATACTAAC, the PBM binding z-score came to 2.36 in [1]; 4.49 in [2]; 2 in [3]; 2.26 in [4]; 3.2 in experiment [5]; 4.2 in experiment [6]. Besides, the PBM binding z-score was 2.91 in experiment [7], 4.98 in experiment [8] and 3.67 in experiment [9].
For CGCACTAGGTCAAAGGACAGTGAAAGGCGACGTA, the PBM binding z-score amounted to 3.01 in experiment [1]; 4.03 in experiment [2]; 4.5 in experiment [3]; 1.95 in [4]; 2.87 in experiment [5]; 2.68 in experiment [6]. Further, the values for the PBM binding z-score in experiment [7], in experiment [8] and in [9] were 0.793, 1.35 and 0.314, respectively.
On to CCGAGTAGGTTACGAGGTGGCATTCAGTGCGAAT, for which the PBM binding z-score in experiment [1] was determined as 0.473; in experiment [2] it was 0.479; in experiment [3], 0.466; in [4] it was 0.226; in experiment [5], 0.697; in [6], 0.837. In addition, the PBM binding z-score is -0.2 in [7], 0.516 in experiment [8] and 0.0157 in experiment [9].
In the case of CGAACTATGTCAAAGGACAGTGAAAGGCGACGTA, the PBM binding z-score in [1] is 1.14; in experiment [2] it was 1.08; in [3], 1.39; in [4], -0.18; in [5] it was 0.00503; in [6], 0.122. In addition, the PBM binding z-score is -0.538 in [7], -0.0394 in experiment [8] and -0.0132 in experiment [9].
Regarding CCTAGTAGGTTATGGGGCATTCAGGCAACGGTGA, the PBM binding z-score in [1] is 0.8; in experiment [2], 0.878; in experiment [3], 0.852; in experiment [4], -0.581; in experiment [5] it was 0.835; in experiment [6], 0.719. Further, the PBM binding z-score in experiment [7] came out at 0.289; in experiment [8] it was 0.233; in [9], 0.0809.
Turning to CCGACGGGGGCAGAAAGGTTACCATACCATCCGG, the PBM binding z-score in experiment [1] was 3.29; in experiment [2] it was 4.2; in [3], 3.58; in experiment [4], 1.16; in experiment [5], 3.31; in [6], 2.99. In addition, the values for the PBM binding z-score in experiment [7], in experiment [8] and in experiment [9] were 0.6, 4.49 and 2.21, respectively.
With CTATGTAGGTTTAGGGGGTCATTCAGTTTGAAAG, the PBM binding z-score in experiment [1] was 3.42; in experiment [2], 4.23; in [3], 3.14; in experiment [4], 2.35; in experiment [5], 4.8; in [6] it was 3.52. Moreover, the PBM binding z-score in [7] was 1.9; in [8], 6.29; in experiment [9] it was 5.35.
As to AGACAAAGTTCAGGACGAGGTAACGTAAAGCACG, the PBM binding z-score in [1] worked out at 3.04; in [2] it was 4.75; in experiment [3], 4.73; in [4], 2.87; in experiment [5], 2.9; in [6], 3.86. Also, the PBM binding z-score in [7] is 1.51; in [8] it was 2.91; in [9] it was 2.08.
Turning to GATACAGGGTCATCTAGAGGCCAGAGTATGGAAA, the PBM binding z-score in experiment [1] stood at 3.71; in experiment [2], 7.56; in experiment [3] it was 5.37; in experiment [4], 3.39; in experiment [5], 6.6; in experiment [6], 3.76. Besides, the results for the PBM binding z-score in experiment [7], in experiment [8] and in experiment [9] were 0.837, 5.14 and 2.85, respectively.
As to ATATGTAGGTTAGCTGGAGTCATTCAGACTAGGC, the PBM binding z-score in experiment [1] was 0.259; in [2] it was 0.523; in experiment [3], 0.683; in [4], -0.228; in experiment [5], 0.583; in experiment [6], 0.807. The results for the PBM binding z-score in experiment [7], in experiment [8] and in experiment [9] were -0.355, 0.533 and -0.00881, respectively.
In the case of ATATGTAGGTTAGGGTCATTCACAAAGTAGGGAA, the PBM binding z-score amounted to 3.69 in [1]; 3.98 in [2]; 3.1 in experiment [3]; 2.7 in experiment [4]; 5.07 in [5]; 4.38 in [6]. Moreover, the PBM binding z-score in experiment [7] worked out at 2.96; in experiment [8] it was 4.61; in experiment [9], 3.86.
